An excerpt weighted towards active compounds, which were near 1.2% of everything screened.
Avidin bead fluor: avidin bead compound fluorescence profile. fluorescence (KMESF) at 10 µM. Avidin beads, compound fluorescence 488/530 nm, flow cytometry; active compounds read high. actives 0.38% (n = 220,000); in the data active = fluorescence above about 47
RGS4-Gao reg: human RGS4-Galphao interaction regulation; Multiplexed bead flow cytometry, RGS4-Galphao binding; actives lie on both sides; binding response (% of control), % at 10 µM; actives 0.33% (n = 220,000); in the data active = binding response below about 49% or above about 150%; inactive = in between;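 note: fluorescent Galphao activated with aluminum fluoride binding bead-coupled RGS4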
Target sequence (P09471 whole entry, looked up): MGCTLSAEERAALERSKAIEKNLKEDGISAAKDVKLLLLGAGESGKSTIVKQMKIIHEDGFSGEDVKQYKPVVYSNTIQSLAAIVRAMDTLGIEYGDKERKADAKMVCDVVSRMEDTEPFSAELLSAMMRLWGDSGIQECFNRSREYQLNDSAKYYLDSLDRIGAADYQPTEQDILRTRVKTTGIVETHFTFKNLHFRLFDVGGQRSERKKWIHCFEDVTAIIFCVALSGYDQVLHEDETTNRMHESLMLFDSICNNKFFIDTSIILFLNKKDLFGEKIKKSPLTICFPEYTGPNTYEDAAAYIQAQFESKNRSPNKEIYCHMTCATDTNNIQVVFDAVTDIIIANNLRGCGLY
GSH bead fluor: compound fluoresces at 488/530 nm on GSH beads | fluorescence (KMESF) at 10 µM | AID 1776 | GSH beads flow cytometry, compound fluorescence 488/530 nm; active compounds read high | actives 0.25% (n = 190,000); in the data active = fluorescence above about 89;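 note: glutathione beads carrying GST-tagged Bcl family fusion proteins plus one bare bead set; values are compound well signal with DMSO vehicle wells as background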
RGS7-Gao: regulators of human RGS7-Galphao interaction. binding response (% of control), % at 10 µM. AID 1439. actives 0.35% (n = 220,000). P09471. Multiplexed bead flow cytometry, RGS7-Galphao binding; actives lie on both sides; in the data active = binding response below about 49% or above about 150%; inconclusive = no clear call, values can overlap the other calls; inactive = in between;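 note: fluorescent Galphao held in activated GDP-AlF4 state binding bead-coupled RGS7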
RGS16-Gao HTS: modulates binding between human RGS16 and Galphao | O15492+P09471 | bead-based flow cytometry RGS16-Galphao binding, fluorescence; actives lie on both sides | binding response (% of control), % at 10 µM | actives 0.38% (n = 220,000);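 note: Galphao activated by GDP with aluminum fluoride before binding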
RGS8-Gao reg: regulators of human RGS8-Galphao interaction; P09471; multiplexed bead flow cytometry, RGS8-Galphao binding; actives lie on both sides; response (percent of control binding), % at 10 µM; actives 0.34% (n = 220,000); AID 1423; in the data active = response below about 60% or above about 140%; inactive = in between;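 note: Galphao activated as the GDP aluminium fluoride complex binding bead-coupled RGS8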
RGS4-Gao HTS: regulators of human RGS4-Galphao interaction; shares compounds with RGS16-Gao HTS; multiplexed bead flow cytometry, RGS–Galpha-o binding; RGS4–Galpha-o binding response, % at 10 µM; actives 99% (n = 1,600); AID 1504;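 note: fluorescently labeled Galpha-o bound to GDP with aluminium fluoride binding biotinylated RGS beads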
Avidin counter: biotin-avidin bead binding disruption counter-screen; inhibition, % at 10 µM; streptavidin beads, fluorescein-biotin binding, flow cytometry; 1,700 tested, under 10 active; shares compounds with RGS16-Gao HTS;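 active = inhibition above 50%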;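 note: median green fluorescence of gated singlet beads compared with DMSO control wells; 0% = DMSO wells and 100% = complete loss of bead fluorescence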
RGS8-Gao confirm: RGS8-Galphao interaction regulation, single point confirmation; shares compounds with RGS16-Gao HTS; bead-based flow cytometry RGS8-Galphao binding, fluorescence; actives lie on both sides; binding response (% of control), % at 10 µM; actives 3% (n = 1,700); AID 1836; in the data active = binding response below about 72% or above about 130%; inactive = in between;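 note: Galphao activated as GDP AlF4 complex before binding bead RGS8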
RGS7-Gao single: RGS7-Galphao interaction regulation, single point confirmation; shares compounds with RGS16-Gao HTS; bead-based flow cytometry RGS7-Galphao binding; actives lie on both sides; response (percent of control binding), % at 10 µM; actives 7.8% (n = 1,700); AID 1837; in the data active = response below about 75% or above about 130%; inactive = in between;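 note: fluorescent Galphao activated with GDP and aluminum fluoride binding bead-coupled RGS7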
RGS16-Gao single: RGS16-Galphao interaction regulation, single point confirmation. shares compounds with RGS16-Gao HTS. bead-based flow cytometry, RGS16-Galphao binding; actives lie on both sides. AID 1838. actives 4% (n = 1,700). response (% of control binding), % at 10 µM; in the data active = response below about 74% or above about 130%; inactive = in between;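 note: Galphao activated as the GDP aluminium fluoride complex binding bead-coupled RGS16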
RGS4-Gao single: RGS4-Galphao interaction regulation, single point confirmation; AID 1840; shares compounds with RGS16-Gao HTS; binding response (% of control), % at 10 µM; actives 4% (n = 1,700); RGS4-Galphao binding, multiplexed bead flow cytometry; actives lie on both sides; in the data active = binding response below about 74% or above about 130%; inactive = in between
RGS19-Gao single: RGS19-Galphao interaction regulation, single point confirmation | shares compounds with RGS16-Gao HTS | bead-based flow cytometry RGS19-Galphao binding; actives lie on both sides | response (percent of control binding), % at 10 µM | actives 5% (n = 1,700) | AID 1841; in the data active = response below about 50% or above about 160%; inactive = in between;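 note: 100% = no compound control and 0% = blank background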
Target sequence (P09471 whole entry, looked up): as above
Target sequence (P49795 whole entry, looked up): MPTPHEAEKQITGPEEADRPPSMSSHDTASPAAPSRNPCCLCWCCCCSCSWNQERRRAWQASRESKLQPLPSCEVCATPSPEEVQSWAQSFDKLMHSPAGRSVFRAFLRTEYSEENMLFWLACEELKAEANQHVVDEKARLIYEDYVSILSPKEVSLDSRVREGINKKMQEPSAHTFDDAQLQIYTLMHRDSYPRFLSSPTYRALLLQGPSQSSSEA
Active calls of the source: *; i = inactive; u = inconclusive; x = no result given; [ ] = remark or other dose. Unless noted, the rule behind the calls is not given here.

SMILES | Avidin bead fluor | RGS4-Gao reg | GSH bead fluor | RGS7-Gao | RGS16-Gao HTS | RGS8-Gao reg | RGS4-Gao HTS | Avidin counter | RGS8-Gao confirm | RGS7-Gao single | RGS16-Gao single | RGS4-Gao single | RGS19-Gao single
N#C/C(=C\c1ccc(N2CCOCC2)o1)C(=O)NCCc1ccccc1 | 6 | 100.3 | 20 | 93.4 | 96.0 | 97.5 | x | x | x | x | x | x | x
COc1ccc([N+](=O)[O-])cc1NC(=O)/C=C/C(=O)O | 2 | 90.9 | 10 | 92.1 | 13.5* | 65.7 | 90.9* | i | 103.4 | 101.4 | 106.8 | 101.7 | 118.5
CN(C)CCCNC(=O)c1ccc(/C=N/O)nc1 | 0 | 6.1* | 13 | -11.2* | 9.7* | 12.2* | x | -1.2 | 102.0 | 105.0 | 101.4 | 101.8 | 98.6
COC(=O)CCC(=O)NNC(=O)c1ccc(Cl)cc1Cl | 113* | 103.5 | 42 | 175.5*[activator] | 31.6 | 83.6 | 103.5* | x | x | x | x | x | x
Oc1ccc(Nc2nc3ccccc3nc2Nc2ccc(O)cc2)cc1 | 80* | 165.0*[activator] | 24 | 161.0*[activator] | 169.7 | 109.7 | x | 0.2 | 95.4 | 83.8 | 90.2 | 87.2 | 80.9
CC1CCCC(C)N1C(=O)CN1C(=O)C(C)(C)Oc2ccc(C(=O)NC3CCCCC3)cc21 (stereo not given) | 4 | 108.4 | 54 | 91.3 | 2.8 | x | x | -1.2 | 100.4 | 100.5 | 101.3 | 98.4 | 91.9
Cn1c(=O)c2c(nc(SCCN3CCOCC3)n2Cc2ccc(F)cc2)n(C)c1=O | 5 | 138.7 | 27 | 132.8 | i | 157.9*[activator] | 138.7* | -0.3 | 103.1 | 105.5 | 105.6 | 101.2 | 111.9
Cc1nc2ccc(NC(=O)N(C)c3ccccc3)cc2s1 | 3 | 101.2 | 17 | 101.9 | 105.2 | 102.0 | x | x | x | x | x | x | x
O=C(Nc1ccccc1)Nc1snnc1C(=O)Nc1cccc(O)c1 | 2 | 15.9* | 15 | 16.0* | 11.8* | 24.4* | x | 1.5 | 104.5 | 112.6 | 106.2 | 106.5 | 105.4
O=C(/C=C/c1ccc(Br)o1)OCc1ccccc1 | x | x | 31 | x | x | x | x | 1.6 | 102.7 | 107.2 | 110.3 | 105.3 | 102.5
Cc1cc(=O)oc2c(CN(CC(C)C)CC(C)C)c(O)ccc12 | 4 | 119.4 | 12 | 115.2 | 249.5 | 143.6*[activator] | 119.4* | i | 99.2 | 102.7 | 100.5 | 100.9 | 98.7
CCc1ccc(C(=O)c2cnc3ccc(OC)cc3c2N2CCN(CC)CC2)cc1 | 15 | 106.3 | 14 | 102.6 | 104.3 | 103.7 | x | x | x | x | x | x | x
COc1ccc(C(NC(C)=O)c2ccc3cccnc3c2O)c(OC)c1 (stereo not given) | 7 | 55.1 | 13 | 55.9 | 15.1 | 47.0* | 55.1* | 2.0 | 97.6 | 92.8 | 98.2 | 97.2 | 86.4
CC(=O)CC1=NC(C)(C)Cc2ccccc21 | 2 | 28.6* | 14 | 24.0* | 16.1* | 18.0* | x | -1.6 | 101.9 | 109.1 | 104.0 | 104.2 | 99.7
Cc1ccc(NC(=O)CCNC(=O)c2ccco2)cc1F | 9 | 100.9 | 16 | u | 99.9 | 100.8 | x | x | x | x | x | x | x
CC1=C/C(=N\NC(=S)Nc2cccnc2)CC(C)(C)C1 | 9 | 103.4 | 13 | u | 100.7 | 102.4 | x | x | x | x | x | x | x
O=C(O[C@@H]1OC2COC(=O)c3cc(O)c(O)c(O)c3-c3c(cc(O)c(O)c3O)C(=O)O[C@@H]([C@H]1O)[C@@H]2O)c1cc(O)c(O)c(O)c1 | 1 | 33.8* | 8 | 22.5* | 23.2* | 44.3* | x | -2.4 | 34.6* | 4.1* | 34.6* | 19.4* | 42.3*
CCCS(=O)(=O)N1CCCC(C(=O)NCCCN2CCN(c3cccc(Cl)c3)CC2)C1 (stereo not given) | 150* | 294.6*[activator] | 29 | 233.8*[activator] | 668.4 | 145.7*[activator] | x | 1.2 | 96.9 | 92.5 | 90.4 | 92.2 | 58.6
Cn1c(=O)c2c(nc(SCCN3CCOCC3)n2Cc2ccccc2Cl)n(C)c1=O | 26 | 100.9 | 16 | 103.2 | 102.8 | 101.2 | x | x | x | x | x | x | x
CCN1/C(=C/c2ccc3cccc(C)c3[n+]2CC)Sc2ccccc21 | 7 | 195.8*[activator] | 55 | 160.6*[activator] | 273.7 | 126.8 | x | 2.0 | 100.0 | 109.6 | 100.3 | 101.6 | 116.2
CC(=O)C1=C(O)C(=O)N(c2ccc(S(=O)(=O)Nc3nccs3)cc2)C1c1ccc(F)cc1 (stereo not given) | 8 | 101.6 | x | u | 103.5 | 101.8 | x | x | x | x | x | x | x
COc1cc(C(=O)OCC(=O)NC2CCS(=O)(=O)C2)ccc1OCc1c(C)noc1C (stereo not given) | 73* | 100.0 | 15 | 154.4*[activator] | 124.6 | 104.0 | 100.0* | 1.2 | 100.0 | 99.1 | 96.0 | 98.2 | 101.1
CCOC(=O)c1cnn(-c2ccc([N+](=O)[O-])cc2)c1N | 6 | 105.8 | x | u | 105.8 | 101.4 | x | x | x | x | x | x | x
CCCC(=O)NC(NC1CCS(=O)(=O)C1)C(Cl)(Cl)Cl (stereo not given) | 1 | 21.8* | 14 | 11.1* | 14.7* | 34.2* | x | -0.5 | 100.4 | 101.5 | 104.5 | 101.7 | 95.6
Nc1ccc2oc(-c3ccccc3Cl)nc2c1 | 14 | 102.2 | 12 | 96.1 | 98.5 | 100.4 | x | x | x | x | x | x | x
Cc1cc(N)ccc1-n1c(C)ccc1C | 28 | 100.8 | 10 | 98.2 | 98.1 | 98.2 | x | x | x | x | x | x | x
COc1cccc(Cn2c(C3CC3)nc3ccc(NC(=O)c4ccco4)cc3c2=O)c1 | 603* | 77.3 | 9 | 578.5*[activator] | 134.4 | 76.3 | 77.3* | -0.3 | 101.5 | 106.3 | 103.5 | 101.6 | 98.8
CCSC(C)CC1CC(=O)CC(=O)C1 (stereo not given) | x | x | 41 | x | x | x | x | 3.0 | 96.4 | 101.0 | 98.5 | 99.7 | 88.1
COc1ccc(CNC(=O)CSCc2cccc(Cl)c2)cc1 | 15 | 101.2 | 15 | 97.2 | 100.8 | 99.9 | x | x | x | x | x | x | x
CCCOC(=S)NC(=O)c1sc2ccccc2c1Cl | x | x | 17 | x | x | x | x | 0.5 | 102.7 | 105.0 | 103.2 | 105.1 | 98.8

Assay outcomes (PubChem BioAssay)
